# CHT inh: inhibitors of human choline transporter CHT. 0.86% of 310,000 active. B-score at 10 µM. AID 488975, 2010. CHT-expressing cells, membrane potential dye, choline response; active compounds read low. High affinity choline transporter 1 (Homo sapiens), Q9GZV3;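 active = B-score over 3 SD under the library average, and starting fluorescence ratio not unusually high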;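 note: choline stimulus applied at its EC90 after an EC20 pre-addition; B-score computed on integrated fluorescence ratio after choline addition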
# AI-2 QS mod: Vibrio harveyi AI-2 quorum sensing modulators, primary screen, JMH597 strain, luminescence/OD600 ratio. Vibrio harveyi JMH597 AI-2 luminescence/OD600 ratio, 9 h; active compounds read low; strain lacks LuxN and CqsS sensors; 0 = neutral-control median. activity change, % at 7.5 µM. 0.4% of 300,000 active; in the data active = activity change below about -75%, passing the limit was not always enough; inconclusive = no clear call, values can overlap the other calls;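 note: luminescence divided by OD600 gain over 9 h not by final OD600 alone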
# PREPL inh: PREPL enzyme inhibitors, primary screen, biochemical, fluorescence polarization | Prolyl endopeptidase-like (Homo sapiens), Q4J6C6 | inhibition, % at 5.96 µM | AID 2751, 2010 | 0.68% of 320,000 active | recombinant PREPL, fluorescence polarization activity-based probe; in the data active = inhibition above about 43%;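 note: 0% = enzyme with DMSO and 100% = wells lacking enzyme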
# ALR H2O2 inh: inhibitors of human ALR sulfhydryl oxidase, primary screen, biochemical, H2O2 detection, HRP-luminol luminescence, single point; FAD-linked sulfhydryl oxidase ALR (Homo sapiens), P55789; purified ALR, DTT oxidation; inhibition, % (concentration not given with the values); 3.8% of 290,000 active; AID 485317, 2010;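 active = mean replicate inhibition above about 79%, with every replicate also reaching it, limit read from the data; inconclusive = only one of the two criteria met; inactive = mean below limit and not every replicate reaching it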
# Target sequence (P55789 whole entry, looked up): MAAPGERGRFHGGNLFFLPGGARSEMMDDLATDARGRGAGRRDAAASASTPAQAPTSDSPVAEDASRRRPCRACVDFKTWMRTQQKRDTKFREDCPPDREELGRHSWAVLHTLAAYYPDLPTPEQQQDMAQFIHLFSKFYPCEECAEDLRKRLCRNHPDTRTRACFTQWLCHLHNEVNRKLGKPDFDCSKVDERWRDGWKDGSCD
# CHT allo act: CHT positive allosteric modulators, primary screen, cell-based, membrane potential dye, choline EC20. High affinity choline transporter 1 (Homo sapiens), Q9GZV3. CHT-expressing cells; active compounds read high; LV-AA mutant CHT in HEK293 cells. B-score at 10 µM. 0.49% of 310,000 active. AID 488977, 2010;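 active = initial fluorescence not abnormally high and integrated response B-score, plate-corrected, over 3 SD above library mean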
# CHT block conf: CHT inhibitors, confirmation, cell-based, membrane potential dye, duplicate; CHT activity remaining % of control (active compounds read low), % at 10 µM; 70% of 2,400 active; CHT-expressing cells, choline membrane potential dye; LV-to-AA substituted CHT, HEK293 cells; shares compounds with CHT inh;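 active = choline transporter activity left, mean of duplicates at 10 µM, below buffer-only control mean minus 3 SD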;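 note: depolarization triggered by choline at its EC90 following an EC20 pre-addition; 0% = hemicholinium-3 full block and 100% = buffer-only control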
# HEK293 MPD ctr: membrane potential effects in parental HEK293, counter-screen for CHT inhibitor project, cell-based, membrane potential dye. shares compounds with CHT inh. choline response; active = decrease or increase beyond buffer ±3SD. membrane potential ratio readout (active if shifted either direction beyond buffer ±3SD; no single direction) at 10 µM. 4% of 2,400 active;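 note: parental cells lack the transporter so any hit is non-specific; ratio is peak minus trough fluorescence over baseline after EC90 choline challenge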
# * marks the source's active call; other numbers are inactive results; i = inactive; ? = inconclusive; . = not tested or not shown. A selection: hits, their analogues and other compounds. The true share with any hit is near 5%.
SMILES,CHT inh,AI-2 QS mod,PREPL inh,ALR H2O2 inh,CHT allo act,CHT block conf,HEK293 MPD ctr
CC1=C(C(=O)NC(C)C)C2(CCC(C)CC2)OC1=O (stereo unspecified),-6.24*,4.9,2.9,-7.7,i,65.7%*,i
CC(=O)N1CCN(CCS(=O)(=O)c2cc(Cl)ccc2Cl)CC1,.,.,-0.4,-9.5,.,.,.
O=C(Nc1cccc2ccccc12)c1ccc(Cn2cc(Cl)cn2)cc1,i,32.4,-2.4,-18.3,i,.,.
COc1ccc(N(CC(=O)Nc2ccc(OC)c(OC)c2)S(=O)(=O)c2ccccc2)cc1Cl,i,6.0,-8.4,-23.2,i,.,.
NCCCn1c(C(=O)c2ccc(Cl)cc2)c2ccc(C(F)(F)F)cc2[n+]1[O-],-5.15*,4.8,42.3,-28.2,i,31.4%*,2.25*
C/C(=N\NS(=O)(=O)c1ccc(Cl)c([N+](=O)[O-])c1)c1cc2ccccc2o1,-7.48*,22.7,-5.5,8.2,i,70.6%*,i
O=C(NCc1ccccc1)c1cccc(COc2ccc3c(c2)CCC3)c1,i,24.8,0.9,.,i,.,.
CC(C)OC(=O)c1c(NC(=O)C2CC=CCC2C(=O)O)sc2c1CCCCC2 (stereo unspecified),-5.16*,18.4,7.0,14.8,i,i,i
CN(Cc1ccccc1)S(=O)(=O)c1ccc2[nH]cc(C(=O)NCC3CCCO3)c(=O)c2c1 (stereo unspecified),-10.3*,.,2.6,.,i,43.3%*,i
CCCCNC(=O)c1onc(CSc2ccc(F)c(F)c2)c1C(=O)O,i,6.0,7.0,42.5,i,.,.
CC1CC(=O)Nc2cc([N+](=O)[O-])ccc2N1 (stereo unspecified),i,16.2,19.8,5.3,i,.,.
CCOc1ccc(OCc2ccc(C(=O)N3CCCC3)o2)cc1,-8.07*,18.9,1.4,-1.0,i,42.0%*,i
CCN1C(=O)[C@@H]2[C@@H](c3ccc(SC4CCCCC4)cc3)N3CCC[C@@]3(C(=O)OC)[C@@H]2C1=O,i,7.5,-7.2,-3.8,i,.,.
O=[N+]([O-])c1ccc(O)c(C2=NNC(c3ccccc3F)C2)c1 (stereo unspecified),-10.2*,36.6,11.2,9.0,i,19.5%*,i
O=C1/C(=C/c2cccnc2)SC(=S)N1c1ccccc1,i,12.7,-1.3,-4.0,i,.,.
O=[N+]([O-])c1cc(Br)c(O)c(/C=N/Nc2nnnn2-c2cccc3ccccc23)c1,-9.24*,11.5,-3.6,14.8,i,33.2%*,i
Cc1ccc(-c2cc(C(=O)Nc3c(C)n(C)n(-c4ccccc4)c3=O)[nH]n2)c(O)c1,i,9.9,7.4,0.8,i,.,.
COC(=O)c1nn(-c2cccc(C(F)(F)F)c2)c(=O)cc1Sc1ccccn1,i,13.3,-4.4,-9.9,i,.,.
Cn1ccnc1SCC(=O)Nc1ccc2nc(SCC(=O)NC3CC3)sc2c1,-16*,16.3,8.6,98.5*,i,20.5%*,i
CCc1nn(-c2ccccc2)c(=S)c2ccccc12,i,9.5,-10.1,-1.7,i,.,.
COc1cccc(/C=N/Nc2cc(Cl)nc(C)n2)c1O,-6.39*,9.2,19.1,-1.0,i,i,i
COC(=O)c1ccccc1NC(=O)CCn1c(=O)oc2ccccc21,i,16.1,-2.9,6.1,i,.,.
COc1ccc(NC(=O)/C(Cl)=C(/Cl)S(=O)Cc2ccccc2)cn1 (stereo unspecified),i,-59.6,-3.5,-6.5,i,.,.
CC(=O)c1cccc(NC(=O)CSc2nnnn2C2CCCC2)c1,.,13.2,.,.,.,.,.
COCCn1c(SCC(=O)Nc2ccccc2C(F)(F)F)nc2ccccc2c1=O,-5.32*,21.6,4.2,.,i,i,i
SMILES,CHT inh,AI-2 QS mod,PREPL inh,ALR H2O2 inh,CHT allo act,CHT block conf,HEK293 MPD ctr
S=c1nc(-c2sccc2OCc2ccc(Cl)cc2Cl)[nH][nH]1,-5*,33.2,-2.9,96.5*,i,69.7%*,i
CS(=O)(=O)C1=NN2C(=N)/C(=C\c3ccc(OC(=O)c4ccco4)cc3)C(=O)N=C2S1,-6.85*,32.1,30.4,11.7,i,60.0%*,i
CCC[C@@H](CN1CCC[C@H]1CN1C(N)=NC[C@@H]1Cc1ccccc1)N1C[C@@H](Cc2ccccc2)N(CCc2ccc(Cl)c(Cl)c2)C1=N,.,.,31.9,-9.2,.,.,.
Cc1ccc2c(c1)N(S(=O)(=O)c1ccc(CN3C(=O)c4cccnc4C3=O)s1)CCO2,-5.21*,-0.7,6.8,-7.1,i,69.2%*,i
COc1cc(/C=C2/SC(=S)N(Cc3ccccc3)C2=O)ccc1OS(C)(=O)=O,i,-7.6,-6.5,0.8,i,.,.
CSC1=C(C#N)C(c2ccncc2)C(C(=O)Nc2ccccc2)=C(C)N1 (stereo unspecified),-5.03*,22.8,-9.3,-0.2,i,50.5%*,i
COC(=O)C1(CC2CC(c3cccc(Br)c3)=NO2)CCN(C(=O)OC(C)(C)C)CC1 (stereo unspecified),-4.99*,13.2,-4.9,-0.2,i,i,i
O=C(NNS(=O)(=O)c1ccc([N+](=O)[O-])cc1)c1ccc2ccccc2c1O,-4.98*,25.7,.,98.1*,i,41.7%*,i
CC1CCCCC1NC(=O)c1ccc2c(c1)[nH]c(=O)n2C1CCCC1 (stereo unspecified),-9.85*,5.7,7.7,3.4,i,40.0%*,i
COc1cccc(/C=C2\SC(=O)N(CCC(=O)NCCCn3ccnc3)C2=O)c1,i,7.4,2.2,11.2,i,.,.
CC(=O)C1=C(O)C(=O)N(Cc2ccccc2)C1c1ccccc1F (stereo unspecified),-8.36*,5.1,2.8,-9.2,i,i,i
CCCC1=NN2C(=N)/C(=C\c3cc(C)n(Cc4ccccc4)c3C)C(=O)N=C2S1,i,-8.0,5.8,6.0,i,.,.
Cc1c(OCC(=O)NCc2ccncc2)ccc2c3c(c(=O)oc12)CCCC3,i,-1.9,21.2,-0.8,i,.,.
COCCn1c(SCC(=O)Nc2ccc(NC(C)=O)cc2)nc2ccccc2c1=O,i,17.5,-12.9,-6.1,i,.,.
O=C(COc1ccc(F)cc1)Nc1c(C(=O)N2CCC(N3CCCCC3)CC2)oc2ccccc12,-11.9*,5.1,9.6,-4.1,i,28.8%*,i
